# From patent US20150359843, “P53 ACTIVATING PEPTIDES” (Agency for Science, Technology and Research, published 2015)
# What was measured:
# [1] = biological target: p53 wt-Δ22 (C-terminal truncated, lacking 372-393) (UniProt P04637 P04637:1-371); assay: pulldown; 36 nM RE; conditions: tags: none (CosmoBio PURE IVT); chain copies: 4 inferred; dsDNA, one strand shown
# [2] = biological target: p53 wt-FL (UniProt P04637 P04637:1-393); assay: pulldown; 36 nM RE; 17-fold when p53 amount doubled; conditions: tags: none (CosmoBio PURE IVT); chain copies: 4 inferred; dsDNA, one strand shown
# p53 wt-FL, sequence (P04637 whole entry, one chain of several): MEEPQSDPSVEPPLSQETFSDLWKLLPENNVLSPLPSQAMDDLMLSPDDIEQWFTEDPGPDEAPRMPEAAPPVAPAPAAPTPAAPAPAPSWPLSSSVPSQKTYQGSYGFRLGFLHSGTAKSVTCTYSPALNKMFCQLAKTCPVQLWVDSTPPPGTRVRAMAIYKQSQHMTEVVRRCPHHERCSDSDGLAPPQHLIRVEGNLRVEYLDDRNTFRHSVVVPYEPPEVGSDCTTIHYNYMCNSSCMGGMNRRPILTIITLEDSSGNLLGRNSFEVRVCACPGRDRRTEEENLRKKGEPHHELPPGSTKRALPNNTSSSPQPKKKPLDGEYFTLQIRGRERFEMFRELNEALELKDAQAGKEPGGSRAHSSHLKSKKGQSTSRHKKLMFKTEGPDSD
# p53 wt-Δ22 (C-terminal truncated, lacking 372-393), sequence (P04637 1-371, stated change not applied, one chain of several): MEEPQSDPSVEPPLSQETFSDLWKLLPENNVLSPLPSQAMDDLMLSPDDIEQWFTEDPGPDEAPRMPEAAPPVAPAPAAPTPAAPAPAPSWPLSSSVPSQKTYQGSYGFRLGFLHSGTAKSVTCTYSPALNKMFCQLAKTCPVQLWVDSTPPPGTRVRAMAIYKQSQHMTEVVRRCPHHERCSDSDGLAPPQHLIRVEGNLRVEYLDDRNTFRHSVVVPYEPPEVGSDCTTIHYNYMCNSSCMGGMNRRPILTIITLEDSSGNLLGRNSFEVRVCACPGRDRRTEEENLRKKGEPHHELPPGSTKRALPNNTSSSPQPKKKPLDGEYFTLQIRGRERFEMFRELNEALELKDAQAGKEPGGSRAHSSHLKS
Sequence,binding signal [1],binding signal [2]
CTTGGGAACAAGGGCATGAGCTTGTCTGGGCT,~3 fold over control DNA,–
CGCGCCTGCAAGTCCTGACTTGTCCGCGGC,–,~2.8 fold over control DNA
